# According to PubChem BioAssay AID894 (National Center for Advancing Translational Sciences (NCATS), 2007):
# Values joined by “and” are separate entries in the source; they are usually repeats but may differ in a detail not shown here. Equal entries are not always repeated. Among all 150,000 compounds or so, about 6,500 (4.3%) were called active. About 12% were inconclusive and are not listed. This is one part of a sample in which actives are shown more often than they occur. More than one record can exist for a structure, and the calls need not agree. Values without a mark were called inactive. The call rests on the fitted dose curve; in most records, active means well fitted inhibition curve with a large enough effect (not every such curve was filed as active); inconclusive means small, poorly fitted or top-dose-only effect, or another doubt; inactive means no such curve, though single readings can be large or run the other way.
# Target: 15-hydroxyprostaglandin dehydrogenase [NAD(+)] (Homo sapiens) (UniProt P15428)
# Sequence (P15428 whole entry, looked up): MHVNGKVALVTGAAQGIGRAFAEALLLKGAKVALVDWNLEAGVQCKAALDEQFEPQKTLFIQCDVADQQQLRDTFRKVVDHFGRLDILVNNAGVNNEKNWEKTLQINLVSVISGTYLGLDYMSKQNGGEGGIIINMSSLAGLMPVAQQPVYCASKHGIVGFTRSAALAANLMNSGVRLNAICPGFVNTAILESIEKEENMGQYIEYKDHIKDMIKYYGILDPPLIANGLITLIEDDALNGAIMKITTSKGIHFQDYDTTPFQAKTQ
# Assay: qHTS Assay for Inhibitors of HPGD (15-Hydroxyprostaglandin Dehydrogenase)
# Conditions: purified HPGD, NADH fluorescence kinetic, PGE2 substrate; activity change, negative = inhibition: stronger effect = lower value
# Description: Human 15-Hydroxyprostaglandin dehydrogenase (HPGD) catalyzes the inactivation of prostaglandin E2, and plays a major role in cancer biology by antagonizing the oncogenic potential of cyclooxygenase type 2 (COX2). Assays are available, based on absorbance/fluorescence increase of NADH with the substrate 15-OH prostaglandin E2. References 1. Myung SJ, Rerko RM, Yan M, Platzer P, Guda K, Dotson A, Lawrence E, Dannenberg AJ, Lovgren AK, Luo G, Pretlow TP, Newman RA, Willis J, Dawson D, Markowitz SD. 15-Hydroxyprostaglandin dehydrogenase is an in vivo suppressor of colon tumorigenesis. […] 2. Yan M, Rerko RM, Platzer P, Dawson D, Willis J, Tong M, Lawrence E, Lutterbaugh J, Lu S, Willson JK, Luo G, Hensold J, Tai HH, Wilson K, Markowitz SD. 15-Hydroxyprostaglandin dehydrogenase, a COX-2 oncogene antagonist, is a TGF-beta-induced suppressor of human gastrointestinal cancers. Proc Natl Acad Sci U S A. 2004 Dec 14;101(50):17468-73. 3. Yang L, Amann JM, Kikuchi T, Porta R, Guix M, Gonzalez A, Park KH, Billheimer D, Arteaga CL, Tai HH, Dubois R, Carbone DP, Johnson DH. Inhibition of Epidermal Growth Factor Receptor Signaling Elevates 15-Hydroxyprostaglandin Dehydrogenase in Non-Small-Cell Lung Cancer. Cancer Res. 2007 Jun 15;67(12):5587-5593. Inhibition of HPGD activity was screened by utilizing prostaglandin as an electron donor and NAD+ as an electron acceptor/cofactor. An increase in the fluorescence intensity due to conversion of NAD+ to NADH was used to measure the enzyme activity. NIH Chemical Genomics Center [NCGC] Structural Genomics Consortium [SGC]
# Buffer: 50 mM Tris-HCl, 0.01% Tween 20, pH 8. Enzyme Buffer: 50 mM Tris-HCl, 0.5 mM NAD+ and 0.01% Tween 20, pH 8. Reagents/Controls: Buffer in columns 3 and 4 as negative control (no enzyme). Substrate/cofactor solution: 1 mM NAD+ and 30 uM prostaglandin (Sigma, prostaglandin E2, # P5640) final concentrations dispensed throughout the plate. Enzyme: 20 nM HPGD final concentration in columns 1, 2, 5-48. Column 1 and 2 is neutral (100% activity). A titration of control inhibitor GW5074 (G6416 Sigma-Aldrich, St. Louis, MO) top concentration 10 mM in DMSO, then 1:2 dilution for a total of 16 concentrations in duplicate) was pin-transferred into column 2. Assay Steps: Three uL of enzyme were dispensed to 1536-well Greiner black solid bottom plates. Compounds and control inhibitor (23 nL) were transferred via Kalypsys PinTool. The plates were incubated for 15 min at room temperature, and then 1 uL of substrate/cofactor solution was added to start the reaction. The plates were immediately transferred to and read 5 times every 30 seconds on ViewLux High-throughput CCD imager (Perkin-Elmer) using 360 nm excitation and 450 nm emission fluorescence protocol. The fluorescence intensity difference between the last and the first time points was used to compute reaction progress.
# On the % scale 0 is the no-effect control and ±100 the full control effect; potency means the concentration at half of the fitted maximal effect.
SMILES,"activity change, negative = inhibition",Potency
Cc1ccc(CNC(=O)c2ccccc2CCc2ccccc2)cc1,-19.3%,
COc1cccc(-n2c(SCC(=O)NC3CCCCC3)nc3n[nH]c(C)c3c2=N)c1,,15.8 µM (active)
COC(=O)C1=C(C(=O)OC)[C@@H]2Nc3ccccc3[C@@]23C[C@@H](C(=O)OC)N(S(=O)(=O)c2ccc([N+](=O)[O-])cc2)C3=N1,-10.9%,
CN(c1ccc(C(=O)NCc2ccccn2)cc1)S(C)(=O)=O,-25.1%,
COc1ccc(NS(=O)(=O)c2ccc(NC(=S)NC(=O)CC(C)C)cc2)cc1,-14.4%,
CCOC(=O)c1c(/N=C/C2C(=O)CC(C)(C)CC2=O)sc(C)c1C,-11.6%,
O=C(COC(=O)Cn1cnc2ccccc2c1=O)NCC12CC3CC(CC(C3)C1)C2,-2.81%,
O=C(O)Cc1ccc(NC(=O)c2cccs2)cc1,-5.78%,
CCOC(=O)CSc1nnc(-c2ccncc2)o1,-12.2%,
CCn1ncc(Br)c1C(=O)Nc1cc(C)ccc1F,0.199%,
CCOc1ccc(/C=N/NC(=O)C(C)Sc2ccccn2)cc1OCC (stereo not given),-18.1%,
COc1cc2ccccc2cc1C(=O)Nc1ccc(S(=O)(=O)Nc2cc(C)on2)cc1,,20 µM (active)
Cc1ccccc1NC(=O)CSC1=NCCN1,-5.67%,
Cn1c(=NC(=O)CSCC(=O)N2CCOCC2)sc2ccccc21,-16.8%,
COC(=O)N1C(/C=C/C=C/c2ccc(OC)cc2)=Cc2ccccc2C1CC(C)=O (stereo not given),-15%,
Cc1cccn2c(=O)c(/C=C(\C#N)S(=O)(=O)c3ccc(Cl)cc3)c(N3CCC(C(N)=O)CC3)nc12,,15.8 µM (active)
COC(=O)C1=C(C(=O)OC)[C@@H]2N(C)c3ccccc3[C@@]23C[C@@H](C(=O)OC)N(S(=O)(=O)c2cccs2)C3=N1,-9.16%,
COc1ccc(Cl)cc1-n1c(C)cc(C(=O)OCC(=O)N2CC(=O)Nc3ccccc32)c1C,-10%,
COc1ccc(CNC(=O)CCn2cccc2)cc1,-21.6%,
CC(=O)Nc1ccn(Cc2c(F)cccc2Cl)n1,-0.326%,
COc1ccccc1-n1cnc2cc(C(=O)NCC3CCCO3)ccc21 (stereo not given),,12.6 µM (active)
O=C(NC1CC1)c1cccc(Br)c1,-26.7%,

SMILES,"activity change, negative = inhibition",Potency
O=C(CSCc1c(F)cccc1Cl)NCC1CCCO1 (stereo not given),,14.1 µM (active)
CC1CCCC(NC(=O)CSc2nccn2C)C1C (stereo not given),-27.8%,
CCOC(=O)/C(=N\Nc1cc(Cl)ccc1Cl)N1CCN(C)CC1,-8.38%,
Oc1c(Cl)cc(Cl)c(Cl)c1Cc1c(O)c(Cl)cc(Cl)c1Cl,-15.8% and -6.53%,35.5 µM (active)
COc1ccc(C(=O)n2nc(-c3ccc(Cl)cc3)nc2N)cc1OC,-16.8%,
CS(=O)(=O)Nc1cccc(C2=NN(S(=O)(=O)c3ccccc3)C(c3cccs3)C2)c1 (stereo not given),-7.08%,
O=C(COc1nc2ccccc2nc1N1CCOCC1)NCC(F)(F)F,-9.54%,
O=C(Nc1ccon1)c1cccc(Cl)c1,-28.3%,
CC(NC(=O)COC(=O)C1CCN(S(=O)(=O)c2ccccc2C(F)(F)F)CC1)c1ccccc1 (stereo not given),-6.33%,
Cc1nc2ccccc2nc(C)c1=NOCc1ccc(Cl)cc1Cl,-8.26%,
CCn1cc(/C=C2/SC(=S)NC2=O)c(C)n1,,17.8 µM (active)
Cc1cc(C(=O)Nc2c(C)n(C)n(-c3ccccc3)c2=O)cs1,-6.25%,
O=S(=O)(NCc1ccccn1)c1ccc(F)cc1,-6.74%,
CC1CCCN(CCOCCOc2ccccc2-c2ccccc2)C1 (stereo not given),-3.59%,
O=C(c1cc(-c2ccccc2O)on1)N1CCCC1,-29.8%,
O=C(CSc1nnc(-c2ccncc2)o1)NCc1ccc(Cl)cc1,-1.7%,
CCn1nc(C)c(/C=N/NC(=O)Cc2ccc(Cl)cc2)c1C,-9.17%,
CC(=O)NC1C(Oc2ccc(C)cc2)OC2COC(c3ccco3)OC2C1O (stereo not given),0.675%,
COC(=O)C1(C(C)=O)CC2=CC[C@H]3C(=O)N(c4ccccc4)C(=O)[C@H]3[C@@H]2Cc2ccccc2[C@@H]1C[N+](=O)[O-] (stereo not given in full),-2.53% and -4.27%,
O=C(O)c1ccc2c(c1)C(=O)N(NC(=O)c1ccc(O)cc1)C2=O,-11%,
CCOC(=O)c1[nH]c2c(c1-c1ccccc1)C(=O)CC(c1ccc(Cl)cc1)C2 (stereo not given),-2.93%,
CCc1nc2oc3ccccc3c(=O)c2c(=O)n1Cc1ccc(OC)cc1,,25.1 µM (active)
